Screening results as filed in PubChem BioAssay.
Only a selection was taken, and hits are over-represented in it overall.
NS1 function inh: qHTS Assay for Inhibitors of Influenza NS1 Protein Function. Potency, µM (titrated, usually from 46.1 µM). 0.4% of 270,000 active. AID 2326, 2010; calls by dose curve; further: actives are rising curves; nearly all actives have a fitted effect of over 50% in size
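Recovery from NS1-induced slow growth read by OD600 in budding yeast switched to galactose assay medium (pH 6.0, -URA) at 1:100 dilution. Compound 23 nl per well; the matching strain lacking NS1 serves as control.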
Cruzain noTriton: qHTS Assay for Promiscuous and Specific Inhibitors of Cruzain (without detergent) | purified cruzain, Z-FR-AMC fluorescence, no detergent | Potency, µM, actives largely listed as inhibitors | 2.3% of 200,000 active | AID 1476, 2009; further: nearly all actives have a fitted effect of over 40% in size
Target sequence (P25779 123-467 limits assumed): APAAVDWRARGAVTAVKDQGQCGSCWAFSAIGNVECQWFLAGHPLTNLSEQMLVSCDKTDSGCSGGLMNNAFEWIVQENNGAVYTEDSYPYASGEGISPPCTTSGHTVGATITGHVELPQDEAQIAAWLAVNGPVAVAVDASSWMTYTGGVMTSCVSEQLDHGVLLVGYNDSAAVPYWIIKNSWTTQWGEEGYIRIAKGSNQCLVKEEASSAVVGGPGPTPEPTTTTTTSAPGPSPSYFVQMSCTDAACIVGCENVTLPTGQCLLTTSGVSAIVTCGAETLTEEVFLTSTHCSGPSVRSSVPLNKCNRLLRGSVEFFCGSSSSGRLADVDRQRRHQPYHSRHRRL
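Purified cruzain at 1.5 nM, pre-incubated 15 min with compound at room temperature in 100 mM sodium acetate pH 5.5, 5 mM DTT, 0.00005% Triton X-100. Reaction started with 2 uM Z-FR-AMC; AMC fluorescence increase over 60 s gives rate.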
Cruzain Triton: qHTS Assay for Promiscuous and Specific Inhibitors of Cruzain (with detergent). purified cruzain, Z-FR-AMC fluorescence, 0.01% Triton. Potency, µM, usual class: inhibitors. 0.43% of 200,000 active. Cruzipain (Trypanosoma cruzi), P25779. AID 1478, 2009; further: nearly all actives have a fitted effect of over 40% in size
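Cruzain (1.5 nM) preincubated 15 min at RT with compound in 100 mM sodium acetate pH 5.5, 5 mM DTT, 0.01% Triton X-100. Reaction started with 2 uM Z-FR-AMC; AMC fluorescence (ex 360/em 450 nm) change over 60 s gave rate.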
Each line names hits and unclear results; the compound was inactive in the other large screens; ! = not confirmed by another sample. Unless noted, the call rests on the fitted dose curve; in most records, active means well fitted curve in the direction sought with a large enough effect; inconclusive means small, poorly fitted or top-dose-only effect, or another doubt; inactive means no such curve, though single readings can be large; an effect the other way counts as inactive or inconclusive.

C(=N\Nc1nc2ccccc2[nH]1)/c1cccc2nccnc12	none (no result: Cruzain noTriton, Cruzain Triton)
COC(=O)CSc1nc2cc3c(cc2cc1C)OCO3	none (no result: Cruzain noTriton, Cruzain Triton)
O=S(=O)(NCCc1cn2ccccc2n1)c1ccc(F)c(C(F)(F)F)c1	Cruzain Triton 25µM
Cc1cccc(OCCOc2ccc(/C=N/NC(=O)Cc3nnc(N)s3)cc2)c1	Cruzain noTriton 5µM
Cc1ccc(C(=O)/C=C\C(=O)c2ccc(C)cc2)cc1	none
N[C@H](Cc1ccc(O)c(O)c1)C(=O)O	none
COc1cccc(-c2nc(N3CCCC3)c3ccccc3n2)c1O	none (no result: Cruzain noTriton, Cruzain Triton)
COCC(=O)N1CCC2(CC1)CN(Cc1cc(C(F)(F)F)cc(C(F)(F)F)c1)C2	none (no result: NS1 function inh)
Cn1cc(C=C(C#N)C#N)c2ccccc21	none (no result: Cruzain noTriton, Cruzain Triton)
CCCCCN1C(C(=O)c2ccccc2)=C(NC(C)=O)c2ccccc2S1(=O)=O	none (no result: NS1 function inh)
Cc1ccc(C)n1NC(=O)c1ccccc1	none
CCOc1ccccc1CNC(=O)c1cc2oc3ccccc3c2n1CC	Cruzain noTriton 31.6µM
N#Cc1c(C(F)(F)F)cc(-c2cccs2)nc1SCC(=O)Nc1cccc(C(F)(F)F)c1	none (no result: NS1 function inh)
CS(=O)(=O)c1ccc2nc(NC(=O)CN3C(=O)NC4(CCCC4)C3=O)sc2c1	none (no result: Cruzain noTriton, Cruzain Triton)
O=C(c1cc2sccc2n1Cc1ccc(F)cc1)N1CCN(c2nc3ccccc3s2)CC1	NS1 function inh inconclusive, Cruzain noTriton 13µM
Cc1ccc(-n2nc(C(=O)N3CCN(c4cccc(C(F)(F)F)c4)CC3)c(=O)n(C)c2=O)cc1	Cruzain noTriton inconclusive (no result: NS1 function inh)
CC1=C(C(=O)OC2CCCCCCC2)C(c2cccc(O)c2)NC(=O)N1 (stereo not given)	none
CCS(=O)(=O)N1Cc2ccccc2CC1C(=O)Nc1ncc(C)s1 (stereo not given)	none (no result: Cruzain noTriton, Cruzain Triton)
COc1ccc2c(c1)O[C@@H](c1cccc(C(F)(F)F)c1)[C@H](OC(=O)NCCOc1ccccc1)C2=O	none (no result: NS1 function inh)
C[C@H](NC(=O)[C@@H]1C[C@H]1[C@@H](NC(=O)OCc1ccccc1)c1ccccc1)c1ccccc1	Cruzain noTriton 15.8µM (no result: NS1 function inh)
CN(C)S(=O)(=O)c1cccc(C(=O)C2=C3SC=C(c4ccccc4)N3CC2)c1	Cruzain noTriton 25µM
CCc1ccc(Cc2cnc(NC(=O)c3ccc4c(c3)CC(c3ccccc3)OC4=O)s2)cc1 (stereo not given)	Cruzain noTriton inconclusive (no result: NS1 function inh)
O=C1c2ccccc2C(=O)C12OC(c1ccccc1)C1(C(=O)c3ccccc3C1=O)C2c1cccc([N+](=O)[O-])c1 (stereo not given)	Cruzain noTriton 7.9µM
CN(C)c1cccc2c(C=C(C#N)C#N)ccc(N(C)C)c12	Cruzain noTriton 20µM, Cruzain Triton 20µM
O=C1SCC(c2ccc(Cl)cc2Cl)=NN1Cc1nnc(-c2ccccc2)o1	Cruzain noTriton 16µM
CC1(c2ccccc2)CC(C)(C)N2C(=O)C3(C(C#N)=C(N)Oc4cc(O)ccc43)c3cccc1c32 (stereo not given)	none
Cc1cc(Cl)ccc1NC(=S)NCc1ccc(F)cc1	none (no result: Cruzain noTriton, Cruzain Triton)
Cn1c(O)c(N=NC(=O)c2cc(-c3cccs3)nc3ccccc23)c2ccccc21	Cruzain noTriton 10µM
CCc1ccc(NC(=O)CSc2nc3n[nH]c(C)c3c(=N)n2-c2cccc(OC)c2)cc1	NS1 function inh inconclusive, Cruzain noTriton 13µM
COc1ccccc1[C@@H]1C(c2ccccc2)=NN(c2ccccc2)[C@H]1C(=O)N1CCOC1=O	Cruzain noTriton inconclusive (no result: NS1 function inh)
CC(C)Oc1ccc(/C(O)=C2/C(=O)C(=O)N(CCCN3CCOCC3)C2c2ccncc2)cc1 (stereo not given)	none (no result: Cruzain noTriton, Cruzain Triton)
CCC(C)Sc1nc2c(cnn2-c2ccc(C)cc2)c(=O)[nH]1 (stereo not given)	Cruzain noTriton 20µM
CCCOc1ccc(/C(O)=C2/C(=O)C(=O)N(CCCN3CCOCC3)C2c2ccncc2)cc1 (stereo not given)	NS1 function inh 10µM
O=C(O)c1ccccc1-c1c2cc(Br)c(=O)cc-2oc2[c]([Hg])c(O)c(Br)cc12	Cruzain noTriton inconclusive, Cruzain Triton 20µM! (no result: NS1 function inh)
Cc1ccn2cc(CCNS(=O)(=O)c3ccc([N+](=O)[O-])cc3)nc2c1	none (no result: Cruzain noTriton, Cruzain Triton)
Cc1ccc2[nH]c(=O)c(-c3nc4ccccn4c3NCc3ccco3)cc2c1	none
CN(c1ccccc1)S(=O)(=O)c1ccc(C(=O)OCC(=O)NC(N)=O)cc1	none (no result: Cruzain noTriton, Cruzain Triton)
O=S(=O)(c1ccccc1)c1cnc(-c2cccnc2)nc1-c1ccc(Cl)c(Cl)c1	Cruzain noTriton inconclusive
COc1ccccc1[C@@H]1C(c2cccc(Cl)c2)=NN(c2ccc(Br)cc2)[C@H]1C(=O)N1CCOC1=O	Cruzain noTriton 8.91µM
COc1ccc(-c2csc3nc(-c4cccnc4)nc(Cl)c23)cc1OC	Cruzain Triton 13µM
Cc1nn(C)c(-c2n[nH]c(=S)n2Cc2ccco2)c1Cl	none
O=[N+]([O-])c1cccc(S(=O)(=O)NCCc2cn3ccccc3n2)c1	none (no result: Cruzain noTriton, Cruzain Triton)
O=C1c2oc3ccccc3c(=O)c2C(c2cccc(O)c2)N1c1nncs1 (stereo not given)	none (no result: NS1 function inh)
N#C/C(=C\c1cccc(Oc2ccc(C(F)(F)F)cc2[N+](=O)[O-])c1)c1nc2ccccc2[nH]1	none
Clc1cccc(-c2cc3nc4c(c(N5CCNCC5)n3n2)CCCC4)c1	Cruzain noTriton 25µM
OB(O)c1cc2ccccc2o1	none (no result: NS1 function inh)
CCCCCN1C(C(=O)c2ccccc2)=C(NC(=O)c2ccccc2Cl)c2ccccc2S1(=O)=O	Cruzain noTriton 10µM (no result: NS1 function inh)
CC(C)(C)C1CCc2c(sc(NC(=O)c3cccs3)c2C(N)=O)C1 (stereo not given)	Cruzain noTriton 12.6µM
Cc1ccc(S(=O)(=O)Nc2ccc(-c3nc4ccc(C)cc4s3)cc2)cc1	Cruzain noTriton inconclusive
COC(=O)c1c(NC(=O)CSc2nnnn2-c2ccccc2)sc2c1CCC(C)C2 (stereo not given)	Cruzain noTriton 20µM
O=C(Cn1c(=O)n(Cc2ccco2)c(=O)c2c3c(sc21)CCCC3)Nc1ccccc1	NS1 function inh inconclusive, Cruzain noTriton 25µM
COc1ccc(NS(=O)(=O)c2cccc(C(=O)Nc3cccc(C(=O)O)c3)c2)cc1	none (no result: Cruzain noTriton, Cruzain Triton)
O=C1c2ccccc2NC(c2cccc(F)c2)N1Cc1ccco1 (stereo not given)	none
CCOc1ccc(NC(=O)c2ccccc2O)cc1	none
CC1=C(C(=O)OCc2ccccc2)C(c2ccccn2)c2c(n(C)c(=O)n(C)c2=O)N1 (stereo not given)	none
COc1cc(/C=C(\C#N)c2nc3ccc(C)cc3[nH]2)cc([N+](=O)[O-])c1O	none (no result: Cruzain noTriton, Cruzain Triton)
O=C(Nc1ccccc1C(F)(F)F)Nc1cccc2ccccc12	Cruzain noTriton 25.1µM
O=C1OCCN1C(=O)[C@H]1[C@H](c2ccccc2)C(c2cccc(Cl)c2)=NN1c1ccccc1	Cruzain noTriton inconclusive (no result: NS1 function inh)
COCCNC(=S)N1CCCN(c2nc3cc(C)ccc3cc2C#N)CC1	none (no result: Cruzain noTriton, Cruzain Triton)
CC(C)(CN1CCN(c2ccccc2)CC1)NS(=O)(=O)c1ccccc1	none (no result: Cruzain noTriton, Cruzain Triton)
CCc1cc(C(=O)N2CCCC(CNS(=O)(=O)c3cccs3)C2)n(C)n1 (stereo not given)	none (no result: Cruzain noTriton, Cruzain Triton)
Cc1ccc(C(=O)Oc2cccc(NC(=O)c3ccccc3)c2)cc1C	none
Cc1ccc(Nc2nc(-c3ccc(S(=O)(=O)N4CCCC4)cc3)cs2)cc1C	NS1 function inh inconclusive, Cruzain noTriton 12.6µM
CC1=CC(C)(C)n2c(O)c(N=NC(N)=S)c3c(C)c(C)cc1c32	none (no result: Cruzain noTriton, Cruzain Triton)
COc1cccc(NC(=O)CSc2nc3n[nH]c(C)c3c(=N)n2-c2cccc(OC)c2)c1	Cruzain noTriton inconclusive
CCCCCCNC(=O)c1c(O)c2ccccc2[nH]c1=O	Cruzain noTriton 25µM
CCOC(=O)C1=C(C)NC2=C(C(=O)CCC2)C1c1cc(OC)ccc1OC (stereo not given)	none
CCOc1ccc2nc(SCC(=O)Nc3ccc(S(=O)(=O)N4CCCC4)cc3)c(C)cc2c1	none (no result: Cruzain noTriton, Cruzain Triton)
COc1ccc(N2C(=O)C3CCCN3C2c2cccc(OC)c2OC)cc1 (stereo not given)	NS1 function inh inconclusive
Cc1ccc(NC(=O)CC2S/C(=N/N=C3/NC(=O)CS3)NC2=O)cc1 (stereo not given)	none (no result: Cruzain noTriton, Cruzain Triton)
CCc1ccc(-n2cc(-c3ccc([N+](=O)[O-])cc3)[nH]c2=S)cc1	Cruzain noTriton 25.1µM
